Laboratory results: the supplement of paper PMC12645437, “Orthogonal IMiD-Degron Pairs Induce Selective Protein Degradation in Cells” (ACS Chemical Biology, 2025)
The full ranking holds about 8,300 sequences; the median of “log2 fold change of degron read counts, EGFP-low vs EGFP+ sorted cells (limma voom), compound-induced degradation” is about -1.1, and the highest 2% start at about 3.2. Many of the other results were omitted from the sample, so the highest values are more common in it than they were.

T1: CRBN, Q96SW2
T1 chain: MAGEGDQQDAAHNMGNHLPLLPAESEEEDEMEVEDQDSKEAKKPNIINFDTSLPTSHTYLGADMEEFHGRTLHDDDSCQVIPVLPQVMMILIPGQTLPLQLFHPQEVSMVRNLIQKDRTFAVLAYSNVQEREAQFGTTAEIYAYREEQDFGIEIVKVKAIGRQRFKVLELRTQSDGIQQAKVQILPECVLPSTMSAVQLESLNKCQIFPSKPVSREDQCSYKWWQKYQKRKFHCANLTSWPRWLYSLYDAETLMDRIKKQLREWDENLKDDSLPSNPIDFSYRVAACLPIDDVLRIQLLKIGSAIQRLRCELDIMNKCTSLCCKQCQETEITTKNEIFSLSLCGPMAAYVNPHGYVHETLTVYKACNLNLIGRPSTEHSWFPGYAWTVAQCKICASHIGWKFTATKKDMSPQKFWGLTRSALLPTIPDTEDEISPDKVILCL


Molecular target: T1, CRBN, Q96SW2
Test: log2 fold change of degron read counts, EGFP-low vs EGFP+ sorted cells (limma voom), compound-induced degradation; higher = more compound-induced degradation of the degron-EGFP fusion; degrons are variants of IKZF1/3 zinc finger 2; compound dose not given here
Settings: Jurkat, 18 h
Method: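 Pooled library of 8380 IKZF3 ZF2 degron mutants (positions 146-167 varied within the IKZF3 130-189 degron; only the varied core is printed, flanks not printed) fused to EGFP with IRES-mCherry, lentivirally expressed in Jurkat cells. mCherry+ cells were treated with one IMiD compound for 18 h (dose not stated) and FACS-sorted into EGFP-low and EGFP+ populations. Degron sequences were counted by NGS, and log2FC (EGFP-low vs EGFP+) was estimated by limma voom over 3 biological replicates.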

[1] = compound: compound 19 (5-tert-butyl-thalidomide)
[2] = compound: compound 22 (5-morpholino-thalidomide)
[3] = compound: compound 33 (diphenyl IMiD analogue)
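Note: pooled lentiviral library of zinc finger degron-EGFP fusions in mCherry-positive Jurkat cells, FACS-sorted after compound exposure, with degron abundance counted by next-generation sequencing.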

Sequence | log2 fold change of degron read counts [1] | log2 fold change of degron read counts [2] | log2 fold change of degron read counts [3] | log2 fold change of degron read counts (compound: thalidomide)
FKCEQCGAVFTQKGNLLRHIKL [46F_47K_49E_50Q_52G_53A_54V_55F_67L_, Q9UKT9] | -3.73 | -2.96 | -3.73 | -3.19
FKCNQCGAVFTQKGNLLRHIKL [46F_47K_49N_50Q_52G_53A_54V_55F_67L_, Q9UKT9] | -2.58 | -2.71 | -3.07 | -2.52
LCCNQCGFACTQKGNLLRHIKL [46L_47C_49N_50Q_52G_53F_54A_55C_67L_, Q9UKT9] | -1.66 | -2.13 | -1.86 | -1.41
FICNQCGRGFTQKGNLLRHIKL [46F_47I_49N_50Q_52G_53R_54G_55F_67L_, Q9UKT9] | -3.02 | -3.8 | -3.62 | -2.96
FVCNQCGRLFTQKGNLLRHIKL [46F_47V_49N_50Q_52G_53R_54L_55F_67L_, Q9UKT9] | -1.99 | -2.78 | -1.99 | -1.68
FRCPVCGAAFTQKGNLLRHIKL [46F_47R_49P_50V_52G_53A_54A_55F_67L_, Q9UKT9] | 2.21 | 2.41 | 2.44 | 2.31
FWCDVCGAAFTQKGNLLRHIKL [46F_47W_49D_50V_52G_53A_54A_55F_67L_, Q9UKT9] | 2.61 | 3.37 | 1.17 | -0.68
FACPVCGAAFTQKGNLLRHIKL [46F_47A_49P_50V_52G_53A_54A_55F_67L_, Q9UKT9] | 3.6 | 2.87 | 1.74 | 1.56
FVCDVCGAAFTQKGNLLRHIKL [46F_47V_49D_50V_52G_53A_54A_55F_67L_, Q9UKT9] | -0.53 | 1.92 | 0.755 | 1.42
FLCPVCGAAFTQKGNLLRHIKL [46F_47L_49P_50V_52G_53A_54A_55F_67L_, Q9UKT9] | 0.86 | 0.132 | 1.81 | 1.42
FYCDVCGAAFTQKGNLLRHIKL [46F_47Y_49D_50V_52G_53A_54A_55F_67L_, Q9UKT9] | 2.59 | 2.94 | 1.59 | -1.42
FVCNQCGARFTQKGNLLRHIKL [46F_47V_49N_50Q_52G_53A_54R_55F_67L_, Q9UKT9] | -2.15 | -2.17 | -1.37 | -0.598
FRCNQCGHEFTQKGNLLRHIKL [46F_47R_49N_50Q_52G_53H_54E_55F_67L_, Q9UKT9] | -3.26 | -3.83 | -3.1 | -2.88
FDCPICGHIFTQKGNLLRHIKL [46F_47D_49P_50I_52G_53H_54I_55F_67L_, Q9UKT9] | -2.28 | -2.43 | -1.8 | -1.37
LACPICGFWCTQKGNLLRHIKL [46L_47A_49P_50I_52G_53F_54W_55C_67L_, Q9UKT9] | 2.95 | 2.34 | 2.58 | 2.45
FICEQCGAIFTQKGNLLRHIKL [46F_47I_49E_50Q_52G_53A_54I_55F_67L_, Q9UKT9] | -2.04 | -1.4 | -0.144 | -0.929
FMCEICGRLFTQKGNLLRHIKL [46F_47M_49E_50I_52G_53R_54L_55F_67L_, Q9UKT9] | -2.26 | -3.02 | -1.18 | -0.917
FNCPICGHCFTQKGNLLRHIKL [46F_47N_49P_50I_52G_53H_54C_55F_67L_, Q9UKT9] | -2.1 | -3.11 | -1.84 | -2.15
